Records with an inconclusive call do not appear. Activity calls are given as the source filed them. Unless noted, calls follow the shape of the dose curve; as a rule, active = well fitted curve in the direction sought with a large enough effect; inconclusive = small, poorly fitted or top-dose-only effect, or another doubt; inactive = no such curve, though single readings can be large; an effect the other way counts as inactive or inconclusive.
Columns and labels:
[1] = AP1 Signaling Pathway (AID 357; active = well fitted curve in either direction with a large enough effect, not every such curve was filed as active;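 also: ME-180 reporter cells stimulated with EGF at its EC50 level; % is scaled to controls: 0 for no effect and ±100 for the full control effect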); settings: ME-180 AP-1-bla reporter, EGF-induced, beta-lactamase ratio, 5 h; at 38 µM (top of the series)
In short: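 Beta-lactamase reporter under AP-1 response element, ME-180 background. Stimulus: EC50 EGF. Compound exposure 5 h, 37 °C. Detection: CCF4, 2.5 h RT, 460/530 nm. Values: AC50 from titration.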

[2] = biological target: Cytochrome P450 1A2 (Homo sapiens) (UniProt P05177); assay: p450-cyp1a2 (AID 410; calls by dose curve;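 also: -100% = full effect of reference inhibitor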)
In short: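 Luminescent readout of luciferin formed from Luciferin-ME by human CYP1A2; data normalized against complete inhibition by 57 uM furafylline. Enzyme 20nM, substrate 100uM at Km, 100mM KPO4 buffer, 60 min reaction at room temperature.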

[3] = Stat Signaling Pathway (AID 446; active = well fitted curve in either direction with a large enough effect, not every such curve was filed as active;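 also: ME-180 cervical cancer cells given 40 pM IL-6 alongside compound; SIE-controlled beta-lactamase reporter measured as 460/530 nm FRET emission ratio; % is scaled to controls: 0 for no effect and ±100 for the full control effect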); settings: ME-180 SIE beta-lactamase reporter, IL-6 stimulated, 5 h; at 38 µM (top of the series)
In short: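 Screening format detects activators and inhibitors alike: ME-180 SIE-bla cells stimulated at 40 pM IL-6 for 5 hrs with compound, then dual-emission beta-lactamase read at 405 nm excitation.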

[4] = biological target: Glucocorticoid receptor (Homo sapiens) (UniProt P04150); assay: GR-GFP Redistribution (AID 450;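 active = compounds whose dose series gives a full or clear partial fitted curve of increased nuclear translocation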; also: potency is read from the fitted curve at half-maximal effect); settings: U2OS GR-GFP nuclear translocation, laser cytometry, 2 h
[5] = biological target: Glucocorticoid receptor (Homo sapiens) (UniProt P04150); assay: GR-EFC Redistribution (AID 451; calls by dose curve; also: potency is read from the fitted curve at half-maximal effect); settings: CHO-K1 GR-EFC translocation, beta-gal luminescence, 2 h
In short: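 Translocation of GR-ED fusion to nuclear EA restores b-gal, read by luminescence after 1 h room-temperature detection. Engineered CHO-K1 biosensor cells, 1,000/well, exposed 2 h at 37 C to titrations up to 46 uM final.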

[6] = biological target: Mitogen-activated protein kinase 10 (Mus musculus) (UniProt Q61831); assay: JNK3 AlphaScreen Assay (AID 530; active = well fitted curve in either direction with a large enough effect, not every such curve was filed as active;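 also: kinase came from lysate of stimulated human HepG2 cells; signal reports phosphorylation of biotinylated GST-cJun 1-79 at Ser73 with 10 µM ATP; % is scaled to controls: 0 for no effect and ±100 for the full control effect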)
In short: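 Compound titrations were preincubated 15 minutes at room temperature with substrate, antibody and pre-activated JNK3-containing HepG2 lysate. Reactions were started with 10 uM ATP and stopped with EDTA-containing bead buffer for AlphaScreen detection.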

[7] = biological target: 3',5'-cyclic-AMP phosphodiesterase 4B (Homo sapiens) (UniProt Q07343); assay: qHTS Assay for Inhibitors of PDE-IV (AID 607; active = well fitted activation curve with a large enough effect in the main read-out, with a control signal flat, not every such curve was filed as active; also: % of control where 0% means no effect)
In short: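 The readout is membrane depolarisation from a cAMP-sensing CNG channel, detected with a potential dye at ex 535/em 590. Cells were HEK293-derived (endogenous PDE-IV) at 1000 cells/well, titrated up to 22.9 uM final.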

[8] = biological target: Guanine nucleotide-binding protein G(i) subunit alpha-1 (Homo sapiens) (UniProt P63096); assay: qHTS Assay for Inhibitors of RGS12 GoLoco Motif Activity (Green Fluorophore) (AID 879);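 also: 0% = labeled peptide with Gαi1 and full inhibition = labeled peptide alone without protein; negative values mean loss of peptide binding seen as reduced polarization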
In short: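 Fluorescence polarization assay: 50 nM Gαi1 with 10 nM FITC-labeled RGS12 GoLoco peptide in 10 mM Tris pH 7.5, 150 mM NaCl, 0.1 mM GDP, 0.05% NP40, 10 min at room temperature with compound.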

[9] = biological target: Muscarinic acetylcholine receptor M1 (Rattus norvegicus) (UniProt P08482); assay: qHTS Assay for Antagonists of Acetylcholine Muscarinic M1 Receptor: Measurement of IP-One Response (AID 944); also: nearly all actives have a fitted effect of over 75% in size
In short: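 M1-CHO (rat), 2000 cells/well, overnight recovery; cpd 10 min; carbachol EC80 (200 nM), 30 min, HEPES buffer + 50 mM LiCl pH 7.4; IP-One HTRF, Ex 337, Em 620/665 nm.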

[10] = biological target: Pyruvate kinase (Leishmania mexicana) (UniProt Q27686); assay: qHTS Validation Assay for Inhibitors of Leishmania Mexicana Pyruvate Kinase (AID 945);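 also: 0% = DMSO only neutral control wells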
In short: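 LmPYK E451W 0.2 nM; 0.5 mM PEP, 0.1 mM ADP, 7 mM MgCl2, 50 mM KCl, imidazole pH 7.2, 0.01% Tween 20, 0.05% BSA; 1 h RT; PKLight luminescence; DMSO-normalized.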

[11] = biological target: Alpha-galactosidase A (Homo sapiens) (UniProt P06280); assay: Counterscreen for Glucocerebrosidase Inhibitors: qHTS Assay for Human alpha-Galactosidase at pH 4.5 (AID 992); also: 0% is about no effect
In short: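 Concentration-response curves (0.7 nM to 77 uM final) were modeled with the Hill equation to give AC50. Reactions: 2 nM enzyme, 80 uM fluorogenic alpha-galactoside, pH 4.5 citric acid buffer, 20 min, room temperature.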

[12] = biological target: alpha-glucosidase (Oryza sativa, rice) (UniProt Q653V4); assay: Counterscreen for Glucocerebrosidase Inhibitors: qHTS Assay for Rice alpha-Glucosidase at pH 5.0 (AID 997);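 also: 0% = full activity with enzyme and -100% = basal without enzyme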
In short: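 Rice alpha-glucosidase (4 nM final) with 400 uM 4-methylumbelliferyl-alpha-D-glucopyranoside in citrate buffer pH 5.0, 20 min at room temperature, stopped at pH 10; fluorescence 365/440 nm, compounds 0.7 nM–77 uM, AC50 from Hill fits.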

[13] = Validation of Assay for Modulators of Lamin A Splicing (AID 1459; active = well fitted curve in the direction sought with a large enough effect in the signal ratio; the % refers to the signal ratio;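 also: cells exposed to compound for two days before reading; 0% is about no effect; ratio rise marks activators and ratio drop marks inhibitors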)
In short: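 Splicing correction read as GFP (500-530 nm) over DsRed2 (575-640 nm) object intensity after 48 h compound exposure of reporter HeLa S3 clones (600 cells/well, 2% FBS medium); ancitabine and cycloheximide titrations, 0.5% DMSO as vehicle.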

[14] = qHTS Assay for Lipid Storage Modulators (AID 1519; calls by dose curve); settings: Drosophila S3 cells, BODIPY lipid droplet/cell ratio, laser cytometry, cells loaded with oleic acid
In short: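 Cells seeded at 5,000 per well were treated with compounds over a concentration series and loaded with oleic acid (400 uM, as added). Lipid droplet fluorescence (488 nm excitation, 500-530 nm channel) was read by laser-scanning cytometry and normalized to 20 uM Triacsin C.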

[15] = biological target: DNA repair nuclease/redox regulator APEX1 (Homo sapiens) (UniProt P27695); assay: qHTS Validation Assay for Inhibitors of the Human Apurinic/apyrimidinic Endonuclease 1 (APE1) (AID 1705;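 also: TAMRA fluorescence gain over two minutes as APE1 cuts a quenched THF abasic duplex; % is scaled to controls: 0 for no effect and ±100 for the full control effect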)
In short: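 Activity read as rising fluorescence (598 nm emission, 525 nm excitation) from incision of a TAMRA/BHQ-2 duplex carrying a THF abasic site (50 nM). Compound and enzyme sat 15 min at RT before substrate start; signal change between first and third 60-s reads.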

[16] = Counterscreen for APE1 Inhibitors: Fluorescent Dye Displacement Validation Assay (AID 1707);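 also: plate controls were ThO with dsDNA and no compound for no effect and ThO without dsDNA for full effect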
In short: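 Assay buffer: Tris-HCl pH7.5 with 50mM NaCl, 2 mM MgCl2, 0.01% Tween-20. Dye 250 nM, duplex 50 nM final. Readout: decrease in ThO endpoint fluorescence, 480 nm excitation, 540 nm emission.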

[17] = biological target: Endonuclease 4 (Escherichia coli (strain K12)) (UniProt P0A6C1); assay: Counterscreen for APE1 Inhibitors: qHTS Validation Assay for Inhibitors of Endonuclease IV (AID 1708); also: % is scaled to controls: 0 for no effect and ±100 for the full control effect
In short: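 qHTS concentration-response format; LOPAC1280 tested under APE1-screen conditions. 2 nM enzyme, 15 min compound preincubation at RT, then 50 nM TAMRA/BHQ-2 abasic substrate; kinetic fluorescence read, three reads at 60 s intervals.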

[18] = qHTS for differential inhibitors of proliferation of Plasmodium falciparum line 7G8 (AID 1815);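 also: parasite growth measured after three days of incubation; plate controls were vehicle wells for no effect and reference inhibitor wells for full effect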
[19] = qHTS for differential inhibitors of proliferation of Plasmodium falciparum line GB4 (AID 1816); settings: Potency: Plasmodium falciparum GB4 proliferation inhibition;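 also: parasite growth measured after 72 h incubation; 0% = vehicle DMSO and -100% = reference inhibitor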

Sequence of Glucocorticoid receptor (Homo sapiens) (P04150 whole entry, looked up, the tested form may be a part): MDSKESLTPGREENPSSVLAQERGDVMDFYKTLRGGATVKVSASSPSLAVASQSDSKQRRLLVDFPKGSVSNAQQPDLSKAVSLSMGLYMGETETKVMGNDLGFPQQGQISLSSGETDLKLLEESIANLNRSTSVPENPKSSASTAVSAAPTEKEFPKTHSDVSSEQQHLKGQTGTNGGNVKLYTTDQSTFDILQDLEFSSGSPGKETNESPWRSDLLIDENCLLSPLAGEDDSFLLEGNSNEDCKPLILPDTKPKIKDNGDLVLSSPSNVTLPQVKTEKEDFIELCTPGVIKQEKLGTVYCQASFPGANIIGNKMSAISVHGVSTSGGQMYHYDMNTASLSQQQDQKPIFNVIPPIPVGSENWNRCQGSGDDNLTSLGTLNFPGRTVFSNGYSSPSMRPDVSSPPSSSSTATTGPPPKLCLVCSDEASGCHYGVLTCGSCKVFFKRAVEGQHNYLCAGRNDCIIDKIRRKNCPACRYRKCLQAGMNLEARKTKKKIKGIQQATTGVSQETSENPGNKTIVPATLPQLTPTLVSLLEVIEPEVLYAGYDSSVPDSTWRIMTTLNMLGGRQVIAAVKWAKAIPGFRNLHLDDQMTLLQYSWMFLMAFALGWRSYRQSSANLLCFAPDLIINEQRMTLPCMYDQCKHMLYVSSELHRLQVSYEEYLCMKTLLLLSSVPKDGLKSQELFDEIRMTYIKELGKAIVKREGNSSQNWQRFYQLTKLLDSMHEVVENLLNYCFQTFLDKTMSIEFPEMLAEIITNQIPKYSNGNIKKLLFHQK
Sequence of 3',5'-cyclic-AMP phosphodiesterase 4B (Homo sapiens) (Q07343 whole entry, looked up): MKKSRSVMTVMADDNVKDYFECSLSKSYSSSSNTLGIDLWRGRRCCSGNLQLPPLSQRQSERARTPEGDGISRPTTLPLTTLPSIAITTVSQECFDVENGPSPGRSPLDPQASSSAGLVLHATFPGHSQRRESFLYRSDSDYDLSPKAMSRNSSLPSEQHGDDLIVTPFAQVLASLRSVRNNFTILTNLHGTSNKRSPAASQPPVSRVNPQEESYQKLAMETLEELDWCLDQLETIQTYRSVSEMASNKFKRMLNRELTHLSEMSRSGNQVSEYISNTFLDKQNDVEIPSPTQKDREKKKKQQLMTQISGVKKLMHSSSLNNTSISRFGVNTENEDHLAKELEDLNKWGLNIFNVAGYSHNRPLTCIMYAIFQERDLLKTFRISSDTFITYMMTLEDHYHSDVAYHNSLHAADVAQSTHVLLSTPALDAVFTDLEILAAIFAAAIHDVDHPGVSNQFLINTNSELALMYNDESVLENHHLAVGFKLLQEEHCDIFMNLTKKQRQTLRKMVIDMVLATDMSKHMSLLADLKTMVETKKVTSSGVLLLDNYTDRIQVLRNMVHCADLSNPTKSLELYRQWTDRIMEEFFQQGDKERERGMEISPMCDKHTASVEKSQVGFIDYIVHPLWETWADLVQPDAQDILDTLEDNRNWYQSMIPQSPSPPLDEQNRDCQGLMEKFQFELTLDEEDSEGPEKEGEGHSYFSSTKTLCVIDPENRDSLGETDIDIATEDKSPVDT
Sequence of Pyruvate kinase (Leishmania mexicana) (Q27686 2-499 E452W): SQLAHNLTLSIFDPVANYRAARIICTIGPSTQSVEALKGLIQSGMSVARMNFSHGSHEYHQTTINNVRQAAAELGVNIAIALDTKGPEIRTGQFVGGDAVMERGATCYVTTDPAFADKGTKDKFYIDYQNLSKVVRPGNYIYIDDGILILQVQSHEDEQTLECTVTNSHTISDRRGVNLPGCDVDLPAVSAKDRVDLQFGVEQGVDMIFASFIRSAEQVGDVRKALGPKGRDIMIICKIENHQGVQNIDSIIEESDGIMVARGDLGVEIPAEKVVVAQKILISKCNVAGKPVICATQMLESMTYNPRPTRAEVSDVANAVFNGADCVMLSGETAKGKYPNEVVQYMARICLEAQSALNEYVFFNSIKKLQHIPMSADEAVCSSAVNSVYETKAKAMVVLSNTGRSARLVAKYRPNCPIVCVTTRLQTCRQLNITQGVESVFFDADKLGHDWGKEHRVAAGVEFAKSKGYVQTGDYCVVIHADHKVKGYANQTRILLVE
Sequence of Muscarinic acetylcholine receptor M1 (Rattus norvegicus) (P08482 whole entry, looked up): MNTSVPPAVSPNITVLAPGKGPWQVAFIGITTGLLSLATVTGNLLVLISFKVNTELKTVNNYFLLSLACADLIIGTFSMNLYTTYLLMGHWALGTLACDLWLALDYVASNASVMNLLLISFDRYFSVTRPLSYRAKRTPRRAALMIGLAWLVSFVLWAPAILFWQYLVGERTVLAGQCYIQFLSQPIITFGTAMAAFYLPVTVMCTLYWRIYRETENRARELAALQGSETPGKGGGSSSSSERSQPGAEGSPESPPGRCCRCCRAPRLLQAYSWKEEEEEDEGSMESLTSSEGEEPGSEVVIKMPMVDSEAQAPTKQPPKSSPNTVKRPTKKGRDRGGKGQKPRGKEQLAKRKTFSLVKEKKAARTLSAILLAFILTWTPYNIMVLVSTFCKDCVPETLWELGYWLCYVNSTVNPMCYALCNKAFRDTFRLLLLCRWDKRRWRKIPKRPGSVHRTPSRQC
Sequence of Alpha-galactosidase A (Homo sapiens) (P06280 whole entry, looked up): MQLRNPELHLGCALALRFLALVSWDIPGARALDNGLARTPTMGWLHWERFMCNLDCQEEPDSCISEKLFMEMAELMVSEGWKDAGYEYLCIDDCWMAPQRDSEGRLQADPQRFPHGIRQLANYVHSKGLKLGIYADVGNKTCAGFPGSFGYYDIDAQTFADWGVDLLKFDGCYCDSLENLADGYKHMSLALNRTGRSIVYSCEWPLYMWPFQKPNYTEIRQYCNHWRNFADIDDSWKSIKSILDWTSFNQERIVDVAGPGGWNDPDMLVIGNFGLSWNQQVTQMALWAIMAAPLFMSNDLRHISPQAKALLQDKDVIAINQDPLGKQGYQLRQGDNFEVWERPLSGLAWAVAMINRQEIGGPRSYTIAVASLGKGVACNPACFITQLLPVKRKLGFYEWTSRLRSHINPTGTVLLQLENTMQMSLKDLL
Sequence of Cytochrome P450 1A2 (Homo sapiens) (P05177 whole entry, looked up): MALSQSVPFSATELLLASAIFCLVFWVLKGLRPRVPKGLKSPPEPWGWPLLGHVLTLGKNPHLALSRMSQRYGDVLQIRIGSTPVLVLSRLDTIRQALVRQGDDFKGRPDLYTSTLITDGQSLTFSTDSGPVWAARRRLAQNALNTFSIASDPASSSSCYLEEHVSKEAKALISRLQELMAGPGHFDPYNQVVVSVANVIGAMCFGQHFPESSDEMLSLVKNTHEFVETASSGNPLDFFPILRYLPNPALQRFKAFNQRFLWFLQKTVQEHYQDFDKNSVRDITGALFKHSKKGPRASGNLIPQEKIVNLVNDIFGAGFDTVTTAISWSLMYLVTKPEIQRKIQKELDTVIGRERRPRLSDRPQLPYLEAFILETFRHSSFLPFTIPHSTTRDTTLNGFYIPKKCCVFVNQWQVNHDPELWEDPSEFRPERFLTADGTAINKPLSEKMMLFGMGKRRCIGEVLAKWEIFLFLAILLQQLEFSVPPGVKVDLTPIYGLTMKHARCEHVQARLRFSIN
Sequence of DNA repair nuclease/redox regulator APEX1 (Homo sapiens) (P27695 whole entry, looked up): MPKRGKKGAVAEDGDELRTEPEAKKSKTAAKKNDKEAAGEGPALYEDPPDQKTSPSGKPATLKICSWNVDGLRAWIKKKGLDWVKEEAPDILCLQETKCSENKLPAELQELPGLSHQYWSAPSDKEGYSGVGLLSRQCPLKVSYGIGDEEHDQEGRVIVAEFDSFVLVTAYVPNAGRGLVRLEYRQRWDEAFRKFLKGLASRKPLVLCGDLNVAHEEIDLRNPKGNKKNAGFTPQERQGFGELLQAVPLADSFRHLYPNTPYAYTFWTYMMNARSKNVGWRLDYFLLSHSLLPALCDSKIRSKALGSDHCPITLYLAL
Sequence of Guanine nucleotide-binding protein G(i) subunit alpha-1 (Homo sapiens) (P63096 whole entry, looked up): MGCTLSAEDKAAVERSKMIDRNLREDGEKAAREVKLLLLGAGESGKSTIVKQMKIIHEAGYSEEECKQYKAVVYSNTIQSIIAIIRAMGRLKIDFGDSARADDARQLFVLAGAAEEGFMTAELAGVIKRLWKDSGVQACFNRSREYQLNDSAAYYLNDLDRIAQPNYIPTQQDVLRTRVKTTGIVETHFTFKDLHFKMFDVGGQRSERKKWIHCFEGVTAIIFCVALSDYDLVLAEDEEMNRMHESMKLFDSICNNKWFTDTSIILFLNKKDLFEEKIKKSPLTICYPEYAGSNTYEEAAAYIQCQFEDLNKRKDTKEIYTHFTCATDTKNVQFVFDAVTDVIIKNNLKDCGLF

Cc1cccc(C)c1NC(=O)C[N+](C)(C)C
inactive: activity change, negative = inhibition [1] 0.892% | Potency [2] | activity, negative = inhibition [3] 8.11% | Potency [4] > 46 µM | Potency [5] > 46 µM | Potency [6] | Potency [7] | outcome [8] | Potency [9] | Potency [10] | outcome [11] | outcome [12] | outcome [13] | activity change, negative = inhibition ([14]; at 57.5 µM (top of the series)) -1.34% | Potency [15] | Potency [16] | Potency [17] | Potency [18] | Potency [19]
-10.6%: max response ([14]; measured here: cell count channel max response)
-11.6%: max response ([14]; measured here: lipid channel max response)
